PubChem BioAssay AID1159580 (chemical genetic matrix, 2015)
About 2,000 (36%) of roughly 5,500 compounds were called active. Another 18% or so got no clear call; they are omitted. No stated cut-off is given here; in the data, active means normalized growth mostly below about 0.91 (no sharp cut-off); inconclusive means no clear call, values can overlap the other calls; inactive means mostly above about 0.92. This is one part of the list.

Assay: chemical genetic growth profiling, strain panel (AID 1159580);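 further: tested at 20 µM; growth read once vehicle control cultures reached saturation at 30 °C; 1 = growth at the plate median or of vehicle wells; lower values mean less growth of the strain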
Conditions: S. cerevisiae deletion strains, growth OD
[1] = locus YDR150W, strain NUM1, active compounds read low
[2] = locus YGR078C, strain PAC10, active compounds read low
[3] = locus YMR263W, strain SAP30, active compounds read low
[4] = locus YNL322C, strain KRE1, active compounds read low
[5] = locus YPL241C, strain CIN2, active compounds read low

Measured: normalized growth

COc1ccc(S(=O)(=O)Nc2cc(C)c(C)cc2[N+](=O)[O-])c(OC)c1
inactive: locus YAL013W, strain DEP1, active compounds read low 1.01 | locus YBR229C, strain ROT2, active compounds read low 1 | locus YCL061C, strain MRC1, active compounds read low 1 | locus YDL101C, strain DUN1, active compounds read low 1.01 | [1] 0.885 | locus YEL061C, strain CIN8, active compounds read low 1.01 | [2] 0.995 | locus YGR229C, strain SMI1, active compounds read low 1.01 | locus YHR030C, strain SLT2, active compounds read low 0.991 | locus YHR087W, strain rtc3, active compounds read low 1 | locus YJR043C, strain POL32, active compounds read low 1 | locus YJR075W, strain HOC1, active compounds read low 1.01 | locus YKL190W, strain CNB1, active compounds read low 1.02 | locus YLR039C, strain RIC1, active compounds read low 0.968 | locus YLR058C, strain SHM2 (second series), active compounds read low 1 | locus YLR085C, strain ARP6, active compounds read low 1.04 | locus YLR262C, strain YPT6, active compounds read low 0.967 | locus YML094W, strain GIM5, active compounds read low 0.983 | locus YMR219W, strain ESC1, active compounds read low 0.999 | [3] 0.973 | locus YNL128W, strain TEP1, active compounds read low 1.02 | locus YNL153C, strain GIM3, active compounds read low 1.02 | locus YNL298W, strain CLA4 (second series), active compounds read low 1.04 | [4] 0.989 | locus YNR030W, strain Alg12, active compounds read low 0.998 | locus YPL055C, strain LGE1, active compounds read low 0.889 | [5] 1.03 | locus YPR135W, strain CTF4, active compounds read low 0.946

Ic1ccccc1CNC1C2CCN(CC2)C1C(c1ccccc1)c1ccccc1 (configuration not stated)
inactive: locus YAL040C, strain CLN3, active compounds read low 0.998 | locus YCL061C, strain MRC1 (second series), active compounds read low 0.984 | [1] 0.996 | locus YDR363W, strain ESC2, active compounds read low 0.977 | locus YER002W, strain NOP16, active compounds read low 1.05 | [2] 1 | [3] 0.998 | locus YMR307W, strain GAS1, active compounds read low 0.989 | locus YNL175C, strain NOP13, active compounds read low 1.05 | locus YNL197C, strain WHI3, active compounds read low 1.07 | locus YNL224C, strain SQS1, active compounds read low 1.05 | [4] 1 | locus YOR083W, strain WHI5 (second series), active compounds read low 1.05 | [5] 0.998
